This is one part of a sample in which hits are shown more often than they occur.
CBX7 AlphaScr: inhibitors of human CBX7 binding to H3K27me3 peptide. O95931. AlphaScreen His6-CBX7 / biotin-H3K27me3 peptide binding; active compounds read low. 1.1% of 66,000 active. normalised signal (fraction of DMSO) (concentration not given with the values). AID 1224903; in the data active = normalised signal below about 0.5
Target sequence (O95931 whole entry, looked up): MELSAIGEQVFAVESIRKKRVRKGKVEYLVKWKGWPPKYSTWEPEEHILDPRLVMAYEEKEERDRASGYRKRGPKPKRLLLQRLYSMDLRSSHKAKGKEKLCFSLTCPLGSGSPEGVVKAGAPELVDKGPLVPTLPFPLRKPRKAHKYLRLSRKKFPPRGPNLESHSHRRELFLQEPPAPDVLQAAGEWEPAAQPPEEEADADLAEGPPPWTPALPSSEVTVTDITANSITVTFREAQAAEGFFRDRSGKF
Numbers without * were called inactive; ! = not confirmed by another sample.

SMILES	CBX7 AlphaScr
COCCOc1cc([N+](=O)[O-])cc2c1C(=O)Nc1ccccc1O2	0.65
CCOc1ccc2nc(N3CCC(C(=O)NCCCSC4CCCCC4)CC3)sc2c1	0.94
COc1ccc(-c2csc(Nc3ccc(S(N)(=O)=O)cc3)n2)cc1C	0.55
CCCCn1cnc2cc(NCc3cccc(Br)c3)ccc21	0.25*
O=C(CCc1cn(Cc2ccccc2)c2ccccc12)NC1CC1	1
Cc1onc(-c2c(F)cccc2Cl)c1C(=O)NCC1COc2ccccc2O1 (stereo not drawn)	0.47*
O=C(CN1CCN(Cc2cccc(Cl)c2)C1=O)N1CCOCC1	1.1
COc1ccc(-c2nnc(NC(=O)c3ccc(S(=O)(=O)N4CCOCC4)cc3)o2)c(OC)c1	0.58
N#Cc1nc(COc2ccccc2Cl)oc1N1CCCCC1	0.75
CCOC(=O)N1CCc2c(sc(NCc3ccncc3)c2C(=O)Nc2cc(OC)ccc2OC)C1	0.72
CCc1ccc(-c2nc(C(=O)NCCCN3CCC(C)CC3)c(C)o2)cc1	1
CCN(CCCNC(=O)c1cc(-c2cccnc2)nc2ccccc12)c1ccccc1	0.98
O=C(NC1CCCCC1)c1cc(-c2cccnc2)nc2ccccc12	0.91
CC(C)Cc1ccc(-c2csc(Nc3ccc4c(c3)OCO4)n2)cc1	0.19*!
Cc1c(Cl)cccc1-n1nc(-c2ccc(Cl)cc2)cc1-c1ccc(Cl)cc1	1.2
CCCCNC(=O)CCn1c(=O)[nH]c2ccsc2c1=O	1.1
CCc1ccc(N(C)S(=O)(=O)c2ccc3[nH]cc(C(=O)N4CCC(C)CC4)c(=O)c3c2)cc1	1.1
COc1cccc(CNc2ccc3c(c2)ncn3C(C)(C)C)c1OC	0.64
O=S(=O)(c1ccccc1)N1CCN(c2ccc3nnc(-c4ccccc4)n3n2)CC1	0.1*
O=C(NCCCN1CCN(c2ccccc2F)CC1)C(Cc1ccccc1)NS(=O)(=O)c1cccs1 (stereo not drawn)	1.1
CCCCCCNc1nc(CC)c2c(c1C#N)CCCC2	1.1
CCC1Oc2ccc(C)cc2N(CC(=O)NCc2ccc3c(c2)OCO3)C1=O (stereo not drawn)	1.1
CCOC(=O)c1cnc2c(C)cc(C)cc2c1Nc1ccc(OCC)cc1	1.1
CCN1C(=O)c2ccccc2S(=O)c2ccc(C(=O)N3CCC4(CC3)OCCO4)cc21 (stereo not drawn)	1
COCCNC(=O)CCN1C(=O)COc2ccccc21	1
SMILES	CBX7 AlphaScr
Cc1cccc(OCCn2c(NC(=O)c3ccccc3Cl)nc3ccccc32)c1	0.34*
Cc1ccn2c(NC3CCCC3)c(-c3ccccn3)nc2c1	0.43*
Cc1c(C(=O)NC2CCCCC2)oc2ccc(S(=O)(=O)N3CCC(C)CC3)cc12	1.1
COCCCNS(=O)(=O)c1ccc2c(c1)CCN2C(=O)C1CCC1	1
COc1cc(OC)cc(-c2nnc(NC(=O)c3ccc(S(=O)(=O)N4CCC(C)CC4)cc3)o2)c1	0.98
CCOc1ccc(Nc2cc(C(=O)NCCc3ccc(Cl)cc3)c3ccccc3n2)cc1	0.85
Cc1ccc(CNC(=O)c2cc(C)nc3ccccc23)cc1	0.98
Cc1cccc(OCc2nc(C#N)c(NCCc3ccccc3)o2)c1	0.67
O=C(NCCN1CCCCCC1)C1CCCN(c2nc3ccccc3o2)C1 (stereo not drawn)	1
Cc1nnc(NC(=O)c2ccc(S(=O)(=O)N(C)c3ccccc3)cc2)o1	0.78
CC(CCc1ccccc1)NC(=O)Cn1ncc2ccsc2c1=O (stereo not drawn)	1
Cc1ccc(Cn2c(SCc3ccc(F)cc3)nc3ccncc32)cc1	0.9
COC(=O)c1c[nH]n2c(NCCc3ccccc3)c(-c3ccc(C)cc3)nc12	0.84
CC(NC(=O)C(=O)NCCc1c[nH]c2ccccc12)C(c1cccs1)N1CCN(C)CC1 (stereo not drawn)	0.94
O=C(O)c1c[nH]c2ccc(S(=O)(=O)NCc3ccccn3)cc2c1=O	0.021*
Cc1ccc(OCCCn2cnc3cc(C)c(C)cc32)cc1	0.96
O=C(Nc1nnc(-c2ccccc2Cl)o1)c1ccc(S(=O)(=O)N2CCCC2)cc1	0.89
Cc1cc(C(=O)NCCN2CCOCC2)n(-c2ccccc2)n1	0.95
Cc1ccn2c(NC3CCCCC3)c(-c3cccnc3)nc2c1	1.1
C=CCn1c(C2CC(=O)N(c3cccc(C)c3C)C2)nc2ccccc21 (stereo not drawn)	0.94
CCCCC(=O)Nc1c2c(nc3c1CCC3)CCCC2	1
Cc1ccc(C)c(NC(=O)CSc2nccn2-c2cccc(Cl)c2)c1	0.93
CCCCC(=O)Nc1cccc(-c2csc(-c3ccccc3)n2)c1	1.1
CCn1c(C(=O)N2CCC(C(=O)NC(=O)C3CCNCC3)CC2)cc2sccc21	1.1
CC(=O)Nc1ccc(Nc2nc(-c3sc(NC(=O)c4ccccc4)nc3C)cs2)cc1	1
SMILES	CBX7 AlphaScr
CC(C)CCNC(=O)c1cccc2c1C(=O)N(C1CCCCC1)C2	1
COc1ccc(-c2nc3ncccn3c2Nc2ccc(C)cc2)cc1	1
Cn1c(C(=O)NCCCN2CCCC2=O)cc2sc(Cl)cc21	0.94
CCOc1ccc(S(=O)(=O)NCCc2c(C)[nH]c3ccc(C)cc23)cc1	0.96
CCOc1cc(-c2nc(-c3ccccc3)c(-c3ccc(Br)cc3)[nH]2)ccc1O	0.62
COc1ccc(-c2nnc(NC(=O)c3ccc(S(=O)(=O)N(C)Cc4ccccc4)cc3)o2)cc1	0.0078*
O=C(NCCCc1ccccc1)c1cc2ccccn2n1	1.2
Cc1ccc2oc(-c3cccc(NC(=O)c4ncn[nH]4)c3)nc2c1	0.076*
Cc1ccc(NC(=O)C2c3ccccc3C(=O)N3CCc4ccccc4C23)nc1 (stereo not drawn)	0.3*
CCOc1cc2c(cc1OCC)C1C(C(=O)Nc3ccccc3CC)c3ccccc3C(=O)N1CC2 (stereo not drawn)	1
COc1cccc(-n2ccnc2SCC(=O)Nc2ccccc2F)c1	0.53
COCCNC(=O)CN1C(=O)COc2ccccc21	1.1
O=C(NCCCn1ccnc1)c1ccc(C#Cc2ccccc2)cc1	0.11*
COc1ccc(-c2nnc(NC(=O)c3ccc(OC)c(OC)c3)o2)cc1	0.086*
Cc1ccn2c(NC(=O)C3CCCCC3)c(-c3ccc(F)cc3)nc2c1	1
COc1ccc(CNC(=O)Cn2nc(C)c3ccccc32)cc1OC	0.94
CN(C)CCNC(=O)c1cc(-c2ccncc2)nc2ccccc12	1.1
CC(C)NC(=O)c1ccc2c(c1)N(Cc1ccccc1Cl)C(=O)CS2	1
O=C(Nc1ccc2c(c1)OCO2)[C@H](Cc1ccccc1)N1Cc2ccccc2C1=O	0.42*
Cc1ccc2nc(-c3ccncc3)c(Nc3ccccc3C)n2c1	0.89
Cc1ccn2c(Nc3ccc4c(c3)OCO4)c(-c3ccccn3)nc2c1	0.034*
CC(=O)Nc1nc(C)c(-c2csc(Nc3ccc(Br)cc3)n2)s1	0.96
Cc1nn(CC(=O)NCCc2c(C)[nH]c3ccc(OCc4ccccc4)cc23)c(C)c1Cl	0.48*
Cc1ccc2nc(-c3cccs3)c(Nc3ccccc3C)n2c1	0.9
O=C(NCCCc1ccccc1)C1CCCN(c2nc3ccccc3[nH]2)C1 (stereo not drawn)	1
CC(C)NCC(=O)Nc1c2c(nc3c1CCC3)CCCC2	0.52
CC1CN(S(=O)(=O)c2ccc(C(=O)Nc3nnc(-c4ccccc4Cl)o3)cc2)CC(C)O1 (stereo not drawn)	0.041*
CCn1cc(C(=O)N2CCN(c3ccccc3Cl)CC2)c(=O)c2ccc(C)nc21	0.99
